Records with an inconclusive call do not appear. Where a call stands in place of a potency, no number is given. Some compounds were tested as several samples or in several runs, with calls that do not always agree. The source made the active and inactive calls. Calls come from the whole dose curve; as a rule, active = well fitted inhibition curve with a large enough effect; inconclusive = small, poorly fitted or top-dose-only effect; inactive = flat fitted curve, though single readings scatter.
The molecules below were run against Voltage-gated inwardly rectifying potassium channel KCNH2 (Homo sapiens) (UniProt Q12809) (assay: qHTS Assay for Small Molecule Inhibitors of the Human hERG Channel Activity (AID 588834;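 note: lower thallium flux fluorescence means stronger hERG block; nearly all actives have a fitted effect of over 50% in size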)). Details: U2OS BacMam hERG, FluxOR thallium flux fluorescence; series mostly up to 46.1 µM.
Chain of Voltage-gated inwardly rectifying potassium channel KCNH2 (Homo sapiens) (Q12809 whole entry, looked up): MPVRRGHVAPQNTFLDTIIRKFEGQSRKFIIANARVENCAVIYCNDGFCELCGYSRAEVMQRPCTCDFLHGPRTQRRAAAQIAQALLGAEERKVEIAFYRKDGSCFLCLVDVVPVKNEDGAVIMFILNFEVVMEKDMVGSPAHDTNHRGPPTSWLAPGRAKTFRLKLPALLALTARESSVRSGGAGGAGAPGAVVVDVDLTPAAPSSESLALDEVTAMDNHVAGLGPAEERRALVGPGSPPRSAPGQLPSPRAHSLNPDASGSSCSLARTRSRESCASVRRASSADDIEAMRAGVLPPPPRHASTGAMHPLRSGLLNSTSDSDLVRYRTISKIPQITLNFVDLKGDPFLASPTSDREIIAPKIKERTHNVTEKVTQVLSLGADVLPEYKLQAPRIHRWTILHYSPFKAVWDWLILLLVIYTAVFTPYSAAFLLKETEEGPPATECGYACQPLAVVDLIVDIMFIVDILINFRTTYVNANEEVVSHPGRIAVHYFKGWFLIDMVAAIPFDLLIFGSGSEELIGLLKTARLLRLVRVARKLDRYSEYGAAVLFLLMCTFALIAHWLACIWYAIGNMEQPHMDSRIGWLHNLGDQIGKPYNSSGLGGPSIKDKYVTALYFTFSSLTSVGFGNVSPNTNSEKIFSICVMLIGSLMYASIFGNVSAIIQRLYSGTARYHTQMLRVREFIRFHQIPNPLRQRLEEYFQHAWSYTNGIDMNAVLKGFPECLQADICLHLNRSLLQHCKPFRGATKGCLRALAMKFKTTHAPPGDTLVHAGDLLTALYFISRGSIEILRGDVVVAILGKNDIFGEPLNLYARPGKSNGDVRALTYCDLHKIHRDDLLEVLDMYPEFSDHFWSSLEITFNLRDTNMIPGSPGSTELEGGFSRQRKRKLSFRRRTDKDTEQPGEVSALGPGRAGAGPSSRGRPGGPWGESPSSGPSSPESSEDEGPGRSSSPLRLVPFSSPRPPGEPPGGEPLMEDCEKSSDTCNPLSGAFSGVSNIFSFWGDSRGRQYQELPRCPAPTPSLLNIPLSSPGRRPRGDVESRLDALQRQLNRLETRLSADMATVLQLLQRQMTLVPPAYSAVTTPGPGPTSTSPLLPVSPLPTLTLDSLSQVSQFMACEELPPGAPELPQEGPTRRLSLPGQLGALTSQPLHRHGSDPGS
Summary of the method: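 Measured: FluxOR fluorescence after thallium stimulation in U2OS cells transduced with hERG by baculovirus. Compounds pre-incubated around 10 min; medium Opti-MEM with 2% FCS. AC50 from Hill equation.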
Potency is the fitted concentration of half-maximal effect.

| Compound | Potency |
| --- | --- |
| C=CC[C@]1(O)CC[C@H]2[C@@H]3CCC4=CCCC[C@@H]4[C@H]3CC[C@@]21C | inactive |
| CC(=O)OCC(=O)[C@H]1CC[C@H]2[C@@H]3CC[C@H]4C[C@H](O)CC[C@]4(C)[C@H]3C(=O)C[C@]12C | inactive |
| CCN(CC)C(=O)N[C@H]1C[C@@H]2c3cccc4[nH]cc(c34)C[C@H]2N(C)C1 | inactive |
| C[C@@H](Cc1ccccc1)N(C)C | inactive |
| CNc1ccc(C(=O)CC(O)CCC(C)C2OC(=O)CC(O)CC(=O)CC(O)CC(O)CC(O)CC(O)CC3(O)CC(O)C(C(=O)OC)C(CC(O[C@@H]4O[C@H](C)[C@@H](O)[C@H](N)[C@@H]4O)/C=C/C=C/C=C/C=C/C=C/C=C/C=C/C2C)O3)cc1 (stereo partly drawn) | inactive |
| C[C@]12CC[C@H](OS(=O)(=O)O)CC1=CC[C@@H]1[C@@H]2CC[C@]2(C)C(=O)CC[C@@H]12 | inactive |
| CN1[C@H]2CC[C@@H]1[C@@H](C(=O)O)[C@@H](OC(=O)c1ccccc1)C2 | inactive |
| CC(C)CC(NP(=O)(O)O[C@@H]1O[C@@H](C)[C@H](O)[C@@H](O)[C@H]1O)C(=O)NC(Cc1c[nH]c2ccccc12)C(=O)O (stereo partly drawn) | inactive |
| CN(C)CCCCCCN(C)C (tested in a mixture with another compound) | inactive |
| CN[C@H]1C[C@@H](N)[C@H](O)[C@@H](O[C@@H]2O[C@H](CO)[C@H](O)[C@@H]3OC4(O[C@H]23)O[C@H](C(N)CO)[C@H](O)[C@H](O)[C@H]4O)[C@@H]1O (stereo partly drawn) | inactive |
| [S]=[Sb](=[S])[S][Sb](=[S])=[S] | inactive |
| C[N+]1([O-])[C@@H]2CC[C@H]1CC(OC(=O)C(CO)c1ccccc1)C2 (stereo partly drawn) | inactive |
| OC[C@@H](O)[C@H]1O[C@@H]2O[C@H](C(Cl)(Cl)Cl)O[C@@H]2[C@H]1O | inactive |
| C[N+]1(C)CCC(OC(=O)C(c2ccccc2)c2ccccc2)CC1 | inactive |
| CC[C@H](C)[C@H]1O[C@]2(C=C[C@@H]1C)C[C@@H]1C[C@@H](C/C=C(\C)[C@@H](O[C@H]3C[C@H](OC)[C@@H](O[C@H]4C[C@H](OC)[C@@H](O)[C@H](C)O4)[C@H](C)O3)[C@@H](C)/C=C/C=C3\CO[C@@H]4[C@H](O)C(C)=C[C@@H](C(=O)O1)[C@]34O)O2 | inactive |
| CCCCC[C@@H](O)C1C(=O)OC(C)[C@H](O)/C=C/C=C/C=C/C=C/C=C(\C)C(O)C(O)C(O)C[C@H](O)C[C@H](O)C[C@H](O)C[C@H](O)C[C@@H]1O (stereo partly drawn) | inactive |
| C[N+]1(C)[C@@H]2CC(OC(=O)[C@H](CO)c3ccccc3)C[C@H]1[C@H]1O[C@@H]12 (stereo partly drawn) | inactive |
| C=C[C@H]1CN2CC[C@H]1C[C@@H]2[C@@H](O)c1ccnc2ccccc12 | 14.1 µM (active) |
| C[CH2][Hg][S]c1ccccc1C(=O)O | inactive |
| C[C@]12CC[C@H](O)C[C@H]1CC[C@@H]1[C@@H]2CC[C@]2(C)[C@@H](c3ccc(=O)oc3)C[C@H]3O[C@]132 | inactive |
| O=C1C=C2C=C[C@@H]3C[C@@]2(O1)[C@H]1CCCCN31 | inactive |
| C[C@H]1CC[C@]2(NC1)O[C@H]1C[C@H]3[C@@H]4CC[C@H]5C[C@@H](O[C@@H]6O[C@H](CO)[C@H](O[C@@H]7O[C@H](CO)[C@@H](O)[C@H](O[C@@H]8OC[C@@H](O)[C@H](O)[C@H]8O)[C@H]7O[C@@H]7O[C@H](CO)[C@@H](O)[C@H](O)[C@H]7O)[C@H](O)[C@H]6O)CC[C@]5(C)[C@H]4CC[C@]3(C)[C@H]1[C@@H]2C | 15.8 µM (active) |
| CC(=O)O[C@H]1C[C@H](O[C@H]2[C@@H](O)C[C@H](O[C@H]3[C@@H](O)C[C@H](OC4CC[C@@]5(C)[C@H](CC[C@@H]6[C@@H]5CC[C@]5(C)[C@@H](C7=CC(=O)OC7)CC[C@]65O)C4)O[C@@H]3C)O[C@@H]2C)O[C@H](C)[C@H]1O[C@@H]1O[C@H](CO)[C@@H](O)[C@H](O)[C@H]1O (stereo partly drawn) | inactive |
| Clc1ccc(C(Cn2ccnc2)OCc2csc3c(Cl)cccc23)c(Cl)c1 (stereo not drawn) | 3.98 µM (active) |
| C[C@]12CC[C@H]3[C@@H](CCC4=C(O)C(=O)CC[C@@H]43)[C@@H]1CC[C@@H]2OC(=O)CCC1CCCC1 | inactive |
| O=[N+]([O-])C(Br)(CO)CO | inactive |
| C[C@@H](CO)NC(=O)[C@@H]1C=C2c3cccc4[nH]cc(c34)C[C@H]2N(C)C1 | inactive |
| O=C1C[C@@H]2OCC=C3CN4CC[C@]56c7ccccc7N1[C@H]5[C@H]2[C@H]3C[C@H]46 (tested in a mixture with another compound) | 25.1 µM (active) and inactive |

From PubChem BioAssay (NCATS)
